According to PubChem BioAssay (NCATS):
Several values for one entry are separate records, joined by “and”; a condition that tells them apart may be missing. Equal values may be shown once. Records with an inconclusive call do not appear. Activity calls are given as the source filed them. Calls follow the shape of the dose curve; as a rule, active = well fitted curve in the direction sought with a large enough effect; inconclusive = small, poorly fitted or top-dose-only effect, or another doubt; inactive = no such curve, though single readings can be large; an effect the other way counts as inactive or inconclusive.

Assays:
[1] = target: Calcium and integrin-binding protein 1 (Homo sapiens) (UniProt Q99828); assay: Primary qHTS for Identification of Calcium Integrin Binding Protein 1 (CIB1) Competitor (AID 1508620);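 also: GST tagged CIB1 binding a fluorescein labelled alphaIIb integrin peptide tracer; top concentration of the series differs between compounds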
Sequence of Calcium and integrin-binding protein 1 (Homo sapiens) (Q99828 whole entry, looked up): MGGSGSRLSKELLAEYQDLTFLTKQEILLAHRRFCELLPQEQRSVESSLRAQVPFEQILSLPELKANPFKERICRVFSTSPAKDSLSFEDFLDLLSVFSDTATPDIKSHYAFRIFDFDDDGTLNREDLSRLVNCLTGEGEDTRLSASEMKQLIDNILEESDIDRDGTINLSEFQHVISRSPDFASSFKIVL
In short: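 Fluorescence polarization competition: CIB1-GST (1 uM final) preincubated with compound 15 min at room temperature, then FITC-labeled alphaIIb peptide (100 nM final) added for another 15 min. Polarization read at Ex 480/Em 540.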

[2] = Primary qHTS for inhibitors of nuclear receptor binding SET domain protein 2 (NSD2) in an isogenic RCH-ACV NSD2 p.E1099K mutant (9B) (AID 1645876); also: nearly all actives have a fitted effect of over 70% in size; also: potency is read from the fitted curve at half-maximal effect
[3] = Primary qHTS for inhibitors of nuclear receptor binding SET domain protein 2 (NSD2) in an RCH-ACV wild type WT cells (2C) (AID 1645877); also: nearly all actives have a fitted effect of over 70% in size; also: potency is read from the fitted curve at half-maximal effect
[4] = target: Glutathione peroxidase 1 (Homo sapiens) (UniProt P07203); assay: Primary qHTS Assay for Inhibitors of Recombinant Selenoprotein Glutathione Peroxidase 1 (GPX1) (AID 1845191); also: nearly all actives have a fitted effect of over 65% in size
Sequence of Glutathione peroxidase 1 (Homo sapiens) (P07203 whole entry, looked up): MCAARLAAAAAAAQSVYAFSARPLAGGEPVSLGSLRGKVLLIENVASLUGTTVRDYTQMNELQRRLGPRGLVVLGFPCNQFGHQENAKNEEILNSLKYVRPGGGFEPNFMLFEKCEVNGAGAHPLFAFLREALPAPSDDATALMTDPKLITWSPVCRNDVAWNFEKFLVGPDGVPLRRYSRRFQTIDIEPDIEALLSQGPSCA
In short: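 GPX1 10 nM, GR 100 nM, GSH 1 mM, NADPH 0.5 mM, CHP 0.5 mM (final). 30-min cpd preincubation, RT. Ex340/Em450 read t=0, t=15 min.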

[5] = target: Phospholipid hydroperoxide glutathione peroxidase GPX4 (Homo sapiens) (UniProt P36969); assay: Primary qHTS Assay for Inhibitors of Recombinant Selenoprotein Glutathione Peroxidase 4 (GPX4) (AID 1845192); details: outcome: dose series up to 50 µM unless noted; also: nearly all actives have a fitted effect of over 65% in size
Sequence of Phospholipid hydroperoxide glutathione peroxidase GPX4 (Homo sapiens) (P36969 whole entry, looked up): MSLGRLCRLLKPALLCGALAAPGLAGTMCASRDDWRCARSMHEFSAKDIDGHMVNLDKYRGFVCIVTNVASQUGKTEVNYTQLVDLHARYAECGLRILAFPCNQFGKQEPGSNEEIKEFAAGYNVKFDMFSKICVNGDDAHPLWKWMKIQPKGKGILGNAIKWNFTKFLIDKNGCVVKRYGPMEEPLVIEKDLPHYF
In short: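 qHTS, GR-coupled: GPX4 200 nM + cpd 30 min RT → GSH 1 mM, NADPH 0.5 mM, GR 100 nM → CHP 0.5 mM start; fluor 340/450 at t0 and t15 min; no-enzyme wells as control.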

[6] = Primary fluorescence-based thiol-reactive (MSTI) qHTS assay for identification of artifact compounds. (AID 1845221);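 also: thiol-reactive compounds lower the probe fluorescence signal; nearly all actives have a fitted effect of over 65% in size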
In short: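 A multi-concentration qHTS design tested compounds against 4 uM MSTI, pH 7.4 phosphate-buffered saline. Plates were protected from light for 1 h at room temperature before imaging fluorescence.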

[7] = Primary redox qHTS assay for identification of artifact compounds. (AID 1845223)
In short: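 Redox-cycling detection via DTT (250 uM final) oxidation coupled to Amplex Red (25 uM)/HRP (250 mU/mL) in HBSS. 15 min preincubation plus 30 min after DTT, room temperature. Ex/Em 525/598 nm; 4-parameter Hill fit against DMSO and 10 uM DA3003.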

CASKI = assay: Primary qHTS to identify gynecologic anti-cancer compounds using libraries of approved drugs and bioactive compounds (AID 1345084); details: Gynecologic cancer cell panel viability, ATPlite luminescence, 48 h; series mostly up to 57.5 µM; also: nearly all actives have a fitted effect of over 55% in size; also: potency is read from the fitted curve at half-maximal effect
In short: (§1)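 ATP-based viability (ATPlite), 1,000 cells/well, 16 h pre-incubation, 48 h compound at 37 C, 5% CO2, 15 min RT before read.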

Es-2 = assay: as above; details: Gynecologic cancer cell panel viability, ATPlite luminescence, 48 h; series mostly up to 57.5 µM
In short: as §1

HeLa = assay: as above; details: Gynecologic cancer cell panel viability, ATPlite luminescence, 48 h; series mostly up to 57.5 µM
In short: as §1

OV90 = assay: as above; details: Gynecologic cancer cell panel viability, ATPlite luminescence, 48 h; series mostly up to 57.5 µM
In short: as §1

[8] = target: Luciferin 4-monooxygenase (Photinus pyralis) (UniProt P08659); assay: Primary firefly luciferase (FLuc) qHTS assay for identification of artifact compounds. (AID 1845220); also: nearly all actives have a fitted effect of over 60% in size
In short: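 Reaction readout was CCD-imaged luminescence, taken 5 min after adding 10 nM purified firefly enzyme to compound-treated wells holding 10 uM luciferin and ATP in pH 7.6 buffer.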

C33A = assay: Primary qHTS to identify gynecologic anti-cancer compounds using libraries of approved drugs and bioactive compounds (AID 1345084); details: Gynecologic cancer cell panel viability, ATPlite luminescence, 48 h; series mostly up to 57.5 µM; also: nearly all actives have a fitted effect of over 55% in size; also: potency is read from the fitted curve at half-maximal effect
In short: as §1

Hek293T = assay: as above; details: Gynecologic cancer cell panel viability, ATPlite luminescence, 48 h, control line for the selectivity index; series mostly up to 57.5 µM
In short: as §1

JEG-3 = assay: as above; details: Gynecologic cancer cell panel viability, ATPlite luminescence, 48 h; series mostly up to 57.5 µM
In short: as §1

PA-1 = assay: as above; details: Gynecologic cancer cell panel viability, ATPlite luminescence, 48 h; series mostly up to 57.5 µM
In short: as §1

Tov-21-G = assay: as above; details: Gynecologic cancer cell panel viability, ATPlite luminescence, 48 h; series mostly up to 57.5 µM
In short: as §1

Tov112D = assay: as above; details: Gynecologic cancer cell panel viability, ATPlite luminescence, 48 h; series mostly up to 57.5 µM
In short: as §1

[9] = tested on: Zika virus NS2B-NS3 protease (linked construct); assay: Primary screen NINDS Rhodamine qHTS for Zika virus inhibitors (AID 1347160); also: nearly all actives have a fitted effect of over 55% in size
In short: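 Rhodamine110-peptide cleavage (1.5 µM substrate) by 25 nM linked NS2B-NS3 enzyme at pH 8.0 (Tris, Tween 20), after 15 min RT preincubation with compounds; 15-min fluorescence change normalized to controls and Hill-fitted.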

[10] = tested on: Nanoluciferase (engineered Oplophorus gracilirostris luciferase); assay: Primary Nanoluciferase (NLuc) qHTS assay for identification of artifact compounds. (AID 1845222);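 also: NLuc secreted into diluted conditioned medium of S16 cells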
In short: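 Concentration-response data were obtained by luminescence after 5 min with Nano-Glo substrate at 1:100. The enzyme was diluted S16 NLuc-expressing cell medium, preincubated with compound for 15 min at RT. Curves were fitted with a 4-parameter Hill model.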

Measured: Potency

Cc1cc(CS(=O)(=O)c2ccccc2)cc(OCc2ccc(CN3CCC[C@@H]3CO)cc2)c1
inactive: [1] | [4] | [5] | [6] | [7] | CASKI | Es-2 | HeLa
active: [2] 12.9 µM and 16.6 µM | [3] 18.3 µM and 14.8 µM | OV90 25.1 µM

CC1(C)SC2C(NC(=O)[C@H](NC(=O)N3CCNC3=O)c3ccccc3)C(=O)N2C1C(=O)O (stereo partly specified)
not listed: [5] | [7] | [9] | [10]
inactive: all other assays above

C[C@H](NC(=O)C(C)(C)Oc1ccc(C(F)(F)F)cn1)[C@@H](Cc1ccc(Cl)cc1)c1cccc(C#N)c1
active: [2] 16.3 µM | [3] 20.5 µM
not listed: [7] | HeLa | Hek293T
inactive: all other assays above

C[N+]1(C)[C@@H]2CC[C@H]1CC(OC(=O)C(O)c1ccccc1)C2 (stereo partly specified)
inactive: all assays above

CN(C)CCCNc1nc(CN2CCN(C(c3ccc(Cl)cc3)c3ccc(Cl)cc3)CC2)nc2ccccc12
active: [2] 9.16 µM | [3] 7.28 µM
not listed: [4] | OV90
inactive: all other assays above

COCCNCc1ccc(-c2cc3nccc(Oc4ccc(NC(=S)NC(=O)Cc5ccc(F)cc5)cc4F)c3s2)nc1
active: [2] 2.9 µM | [3] 3.25 µM and 2.35 µM | PA-1 31.6 µM
not listed: Es-2 | HeLa | OV90 | [8] | C33A | Hek293T | Tov112D
inactive: all other assays above

CS(=O)(=O)c1ccc(-c2cn3ccccc3n2)cc1
active: C33A 10 µM | CASKI 6.31 µM | HeLa 12.6 µM | Hek293T 17.8 µM | JEG-3 7.08 µM | OV90 7.94 µM | PA-1 17.8 µM | Tov-21-G 8.91 µM | Tov112D 7.94 µM

CN([C@H]1c2cc(OCCCC(F)(F)F)ccc2OC(C)(C)[C@@H]1O)S(C)(=O)=O
not listed: [1] | [2] | [3] | [4] | [5]
inactive: all other assays above

O=C(c1ccc(F)c(F)c1Nc1ccc(I)cc1F)N1CC(O)([C@@H]2CCCCN2)C1
active: [2] 14.8 µM | [3] 14.5 µM and 14.8 µM
inactive: [1] | [4] | [8] | [6] | [10] | [7] | HeLa | JEG-3 | PA-1

CC1(CO)CCCC2(C)C1C(OC(=O)c1ccccc1)C=C1C(=O)OCC12O (stereo unspecified)
inactive: [9] | [4] | [8] | [10] | [7] | CASKI | HeLa | JEG-3 | Tov112D
active: [2] 2.84 µM | [3] 1.79 µM | Tov-21-G 11.2 µM

Cn1nccc1Nc1nccc(-c2ccn([C@H](CO)c3ccc(Cl)c(F)c3)c(=O)c2)n1
active: [2] 7.28 µM and 7.42 µM | [3] 10.3 µM and 8.33 µM
not listed: HeLa | OV90 | JEG-3 | PA-1 | [9] | [10]
inactive: all other assays above

CCCCc1nc(Cl)c(CO)n1Cc1ccc(-c2ccccc2-c2nnn[nH]2)cc1
not listed: [4] | [5] | [10]
inactive: all other assays above

Cn1c(NC[C@@H](N)Cc2ccccc2)nc(-c2ccncc2)c(-c2ccc3ccccc3c2)c1=O
active: [2] 18.6 µM | [3] 26.3 µM
not listed: [7] | [9]
inactive: all other assays above

CC[C@H](C)[C@H]1O[C@]2(CC[C@@H]1C)C[C@@H]1C[C@@H](C/C=C(\C)[C@@H](O[C@H]3C[C@H](OC)[C@@H](O[C@H]4C[C@H](OC)[C@@H](O)[C@H](C)O4)[C@H](C)O3)[C@@H](C)/C=C/C=C3\CO[C@@H]4[C@H](O)C(C)=C[C@@H](C(=O)O1)[C@]34O)O2
active: [2] 20.5 µM | [3] 9.16 µM
not listed: [4] | [5] | [6] | [8] | Hek293T
inactive: all other assays above
